High-throughput results as filed in PubChem BioAssay.
ALOX12 inh – Primary qHTS assay for inhibitors of human arachidonate 12S-lipoxygenase (ALOX12): Round 2; Potency, µM (top dose mostly 108 µM), for inactives: at the top dose activity change, negative = inhibition, actives largely listed as inhibitors; purified 12hLO, xylenol orange hydroperoxide absorbance; 580,000 compounds, 1.1% hits; further: potency means the concentration at half of the fitted maximal effect
Target sequence (P18054 whole entry, looked up): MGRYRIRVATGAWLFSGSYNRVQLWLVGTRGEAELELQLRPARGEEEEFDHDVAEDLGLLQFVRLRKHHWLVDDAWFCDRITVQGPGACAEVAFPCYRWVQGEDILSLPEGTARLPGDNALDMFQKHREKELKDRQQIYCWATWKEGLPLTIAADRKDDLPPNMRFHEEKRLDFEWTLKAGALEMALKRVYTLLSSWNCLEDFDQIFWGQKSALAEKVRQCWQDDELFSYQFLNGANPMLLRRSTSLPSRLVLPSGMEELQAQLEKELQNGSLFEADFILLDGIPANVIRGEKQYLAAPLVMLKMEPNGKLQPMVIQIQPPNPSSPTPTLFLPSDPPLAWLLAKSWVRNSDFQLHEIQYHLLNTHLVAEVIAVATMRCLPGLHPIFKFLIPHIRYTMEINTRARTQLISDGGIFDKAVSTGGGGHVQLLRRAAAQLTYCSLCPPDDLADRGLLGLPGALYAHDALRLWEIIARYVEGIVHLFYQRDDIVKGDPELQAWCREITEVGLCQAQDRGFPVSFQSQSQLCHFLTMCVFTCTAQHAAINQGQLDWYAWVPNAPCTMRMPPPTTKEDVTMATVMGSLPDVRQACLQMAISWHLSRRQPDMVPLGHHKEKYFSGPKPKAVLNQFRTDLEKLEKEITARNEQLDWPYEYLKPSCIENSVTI
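Hydroperoxide product was detected by ferrous iron/xylenol orange as the 573 to 405 nm absorbance ratio. Arachidonic acid at 40 uM (final) was turned over for 30 min at room temperature by 150 nM human 12hLO, pH 7.0 Hepes buffer, after 15 min compound preincubation.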
IL-1B inflam inh – qHTS for Inhibitors of Inflammasome Signaling: IL-1-beta AlphaLISA Primary Screen; THP-1 LPS/ATP IL-1B secretion, AlphaLISA, 16 h; active compounds read low; activity change, % at 57.5 µM; 360,000 compounds, 4.7% hits; AID 743279, 2014; in the data active means activity change below about -50%; inconclusive means mostly about -30% to -49%
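THP-1 cells pretreated 1 hr with compounds (up to 57.5 uM final), then stimulated with LPS (250 ng/mL final) plus ATP (1.25 mM final); secreted IL-1B measured by AlphaLISA after 16 hr, decreased signal indicating inhibition.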
DT40 TDP1 CPT – qHTS for Inhibitors of human tyrosyl-DNA phosphodiesterase 1 (TDP1): qHTS in cells in presence of CPT. chicken DT40 Tdp1-/-;hTDP1 cells + 20 nM CPT, ATP luminescence, 48 h. 420,000 compounds, 12% hits. Potency, µM (top dose mostly 46.2 µM), without a hit: at the top dose activity change, negative = growth inhibition, most hits filed as inhibitors; further: potency means the concentration at half of the fitted maximal effect; nearly all actives have a fitted effect of over 55% in size
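Cell growth measured by CellTiter-Glo luminescence after a minimum 48 h, 37 C compound exposure with 20 nM CPT in Tdp1-knockout DT40 cells stably expressing hTDP1, seeded 400/well; qHTS titration format.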
TDP1 cell noCPT – qHTS for Inhibitors of human tyrosyl-DNA phosphodiesterase 1 (TDP1): qHTS in cells in absence of CPT; 420,000 compounds, 15% hits; Potency, µM (series often up to 46.2 µM), for inactives: at the highest dose activity change, negative = growth inhibition, actives largely listed as inhibitors; DT40 Tdp1-/- hTDP1 cells, no CPT, ATP luminescence, 48 h; further: potency means the concentration at half of the fitted maximal effect; nearly all actives have a fitted effect of over 55% in size
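Chicken DT40 Tdp1-/- cells complemented with human TDP1, screened without camptothecin (DMSO vehicle only), 400 cells/well. Compounds pin-transferred, cells incubated at 37 °C for at least 48 hr. Growth read as ATP-dependent luminescence (CellTiter-Glo, 30 min at RT).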
HT1080 IDH1KD tx – qHTS for induction of synthetic lethality in tumor cells producing 2HG: qHTS for the HT-1080-IDH1KD cell line; HT-1080 IDH1 knockdown viability, ATP luminescence, 48 h; Potency, µM (top dose mostly 46.1 µM), for the others: at the highest dose activity, negative = toxicity, most hits filed as cytotoxic; 360,000 compounds, 2% hits; AID 686971, 2013;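 further: potency means the concentration at half of the fitted maximal effect; 0% = DMSO wells and -100% = cell-free medium wells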
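CellTiter-Glo luminescence after 48 h compound exposure at 37 degrees C of IDH1-knockdown HT-1080 cells in 5% FBS RPMI. %Activity scaled between DMSO wells and cell-free media wells, with curves fitted and assigned curve classes.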
HT1080NT lethal – qHTS for induction of synthetic lethality in tumor cells producing 2HG: qHTS for the HT-1080-NT fibrosarcoma cell line. HT-1080-NT fibrosarcoma viability, CellTiter-Glo ATP luminescence, 48 h. 360,000 compounds, 1.6% hits. Potency, µM (highest dose often 46.1 µM), for the others: at the highest dose activity, negative = less viability, actives largely listed as cytotoxic;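 further: NT is the 2HG producing partner of a matched IDH1 knockdown line; potency means the concentration at half of the fitted maximal effect; 0% = DMSO-treated cells and -100% = media-only wells without cells; nearly all actives have a fitted effect of over 55% in size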
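Luminescent CellTiter-Glo readout after 48 hours of compound exposure at 37 degrees C defined viability of HT-1080-NT cells. Activity was normalized to DMSO wells and cell-free media wells; concentration-response curves were fitted and assigned curve classes.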
Numbers without * were called inactive; ? = inconclusive; nt = no result shown; [ ] = another dose, or the depositor's remark. The full list was thinned out, with hits kept by preference. Unless noted, the call rests on the fitted dose curve; in most records, active means well fitted curve in the direction sought with a large enough effect; inconclusive means small, poorly fitted or top-dose-only effect, or another doubt; inactive means no such curve, though single readings can be large; an effect the other way counts as inactive or inconclusive. Unless noted, on the % scale 0 is the no-effect control and ±100 the full control effect.

SMILES | ALOX12 inh | IL-1B inflam inh | DT40 TDP1 CPT | TDP1 cell noCPT | HT1080 IDH1KD tx | HT1080NT lethal
COc1ccc(C=NNC(=S)Nc2ccc(F)cc2)cc1OC | ? | 16 | 3.3µM* | 2.1µM* | -10% | -6%
O=C(NCc1ccccc1F)C1CCN(Cc2cc3ccccc3n2Cc2cccc(Cl)c2)CC1 | ? | nt | ? | 23µM* | nt | nt
Cc1nc(C)c(-c2ccc(SCC(=O)Nc3ccc(F)c(F)c3)nn2)s1 | -17% | nt | 13µM* | 9.2µM* | nt | nt
CCC(C(=O)NC1CCCC1)n1c(-c2ccnc3ccccc23)nc2ccccc21 (stereo not given) | -5% | -59* | ? | ? | -17% | -11%
CC(=O)Nc1ccc(Nc2cc(C)nc3c(-c4ccc(Cl)cc4)c(C)nn23)cc1 | -14% | ? | ? | ? | ? | ?
O=C(CN1C(=O)NC2(CCCCC2)C1=O)Nc1ccc(Br)cc1F | -13% | nt | nt | nt | nt | nt
CCCCCCCCN1C(=O)[C@H](CC(=O)NCC23CC4CC(CC(C4)C2)C3)C[C@@]2(C(=O)OCC)CCC=C12 | ? | -19 | -88% | 16µM* | ? | ?
COc1ccc(C(CCN2CCCC(C)C2)c2c(OC)cc(OC)c3c(C)cc(=O)oc23)cc1 (stereo not given) | -4% | -29 | 13µM* | 23µM* | -7% | -7%
O=c1c(-c2cc(-c3ccc(Cl)cc3)nc3c2COc2ccccc2-3)coc2ccccc12 | -25% | nt | -24% | -6% | nt | nt
Cc1nc(C)c(C(=O)NCCc2ncc(C)n2C2CCC2)s1 | 35% | nt | nt | nt | nt | nt
CCn1c(SCC(=O)NCc2ccc(CN3CCOCC3)cc2)nnc1-c1cccc(Cl)c1 | 3% | nt | nt | nt | nt | nt
CCN(CC)c1ccc(-c2nn3c(-c4ccccc4OC)nnc3s2)cc1 | nt | 0 | 1.3µM* | 1.2µM* | ? | 1µM*
COc1ccc(CNC(=O)Cn2nc(C(F)(F)F)c(Br)c2C)cc1 | 63% | 10 | -19% | ? | -3% | -1%
CN=c1scc(C)n1/N=C/c1ccc(O)cc1 | 0% | -13 | ? | 23µM* | -11% | -2%
Cc1ccc(-c2nn(-c3ccc(F)cc3)c3c2cnc2cc(F)c(F)cc23)cc1 | -2% | nt | -1% | ? | nt | nt
O=S(=O)(NCCCCCNS(=O)(=O)c1ccc(F)cc1)c1ccc(F)cc1 | -15% | 10 | 11µM* | 13µM* | -18% | -22%
C=CCNC(=S)N1CCN(c2ccccc2Cl)CC1 | -13% | -23 | ? | ? | 8% | 7%
O=C(O)CC1CCC(=C(Cl)Cl)C1 (stereo not given) | ? | -74* | 1µM* | 2.9µM* | ? | ?
Cc1nc(-c2ccc(OC(F)(F)F)cc2)sc1C(=O)N1CCC2(CC1)OCCO2 | -29% | nt | nt | nt | nt | nt
CN(Cc1ccc2c(c1)OCCO2)Cc1ncc(C(C)(C)C)o1 | -17% | nt | nt | nt | nt | nt
